The source of these data is PubChem BioAssay (NCI).

The panel holds about 83,000 compounds, 20% with a hit somewhere; the sample as a whole holds those more often.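 The test compound was applied at a single concentration to cells in 96-well plates for 48 hours, and percent growth was recorded.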 A number with no mark means an inactive call. Calls of active or inactive are those of the source. How the source made its calls: active means growth percent below 10; inactive means the rest.

The test system of the first experiment is OVCAR-8 ovarian. The experiment can be described thus: NCI-60 one-dose screen, 48 h (100 = growth as untreated, 0 = no growth, -100 = all killed). The following applies: 10 µM unless noted.
Turning to `CC(=O)Oc1ccc(OC(C)=O)c2ccccc12`, the growth was 48.8%.

In the case of `COC(=O)/C=C1/SC(=Nc2ccc([N+](=O)[O-])cc2)N(CCc2c[nH]c3ccc(O)cc23)C1=O`, the growth is 38.4%.

With `[2H]C([2H])([2H])Oc1ccc(F)cc1/C=C/C(=O)/C=C(/C=C/c1cc(F)ccc1OC([2H])([2H])[2H])OB(F)F`, the growth is 19.2%.

Regarding `Nc1c(C(=O)Nc2cccc(Cl)c2)sc2nc3c(cc12)CCCC3`, the growth was 93%.

Turning to `NS(=O)(=O)c1ccc(C(=O)NN2C(=O)c3c(Br)c(Br)c(Br)c(Br)c3C2=O)cc1`, the growth is 106%.

For the compound `Cc1c(Cl)cccc1C(=O)Nc1nc2c(s1)CN(C(=O)c1ccc(C(F)(F)F)cc1)CC2`, the growth was 10.1%.

With `CCCCCN(CCCCC)CC(O)c1cc(C)c2ccc3cc(C(C)C)ccc3c2c1` (configuration not stated), the growth was -35.9% (active).

For `CCC1S/C(=N\N=C(\C)c2cc3cc(Cl)ccc3o2)N(c2ccccc2)C1=O` (configuration not stated), the growth is 126%.

In the case of `CN1C(=O)/C(=C/c2ccc(C(=O)Nc3ncc(Cc4cccc(Cl)c4)s3)cc2)SC1=S`, the growth was 64.1%.

On to `O=C(NCc1cccc(CNC(=O)Nc2nc3ccccc3[nH]2)c1)Nc1nc2ccccc2[nH]1`, for which the growth is -52.3% (active).

As for `COc1ccc(Cn2cc3c(c2-c2ccccc2)CCc2cnoc2-3)cc1`, the growth was 19.9%.

For `Cc1ccc(CNc2c3ccccc3nc3ccccc23)cc1`, the growth was 21.8%.

With `FC(F)(F)c1ccc(Cn2cc(CSc3nc4ccccc4s3)nn2)cc1`, the growth was 91%.

For `COc1cc(OC)c2sc(-c3ccc(-n4cncc4-c4cc(OC)c(OC)c(OC)c4)cc3)nc2c1`, the growth is 76.1%.

For the compound `C#CCn1cnc2cnc(Nc3cccc(NC(=O)C=C)c3)nc21`, the growth was 84.1% [6.25 µM].

For `CCOC(=O)/C=C1\S/C(=N\Nc2cc(=O)[nH]c3ccccc23)N(c2ccccc2)C1=O`, the growth is 100%.

Take `Cc1ccc(/C=C/C(=O)c2ccc(-n3cc(CN4CCN(c5cc6c(cc5F)c(=O)c(C(=O)O)cn6C5CC5)CC4)nn3)cc2)cc1`: the growth was 62.5%.

Another experiment relates to OVCAR-5 ovarian. The experiment is described as above. To be noted: 10 µM unless noted.
Consider `CC(=O)OC[C@]12CC[C@@H]([C@@H](C)c3nnc(-c4ccncc4)o3)[C@@H]1[C@H]1CC[C@@H]3[C@@]4(C)CC[C@H](OC(C)=O)C(C)(C)[C@@H]4CC[C@@]3(C)[C@]1(C)CC2`, for which the growth was 109%.

On to `CCN(CC)c1ccc(/C=N/NC(=O)Cc2ccc(Nc3ccnc(C(F)(F)F)c3)cc2)c(O)c1`, for which the growth was 48.2%.

With `Cc1cc2c(cc1C)N(C(=O)CCl)CC(=O)N2`, the growth was 96.8%.

Consider `C#CC#CC#CC#CC#CC#CC#CC#CC[C@@H]1OC[C@@H](COC(=O)O[C@@H](C(=O)O[C@H]2C[C@@]3(O)[C@@H](OC(=O)c4ccccc4)[C@@H]4[C@]5(OC(C)=O)CO[C@@H]5C[C@H](O)[C@@]4(C)C(=O)[C@H](OC(C)=O)C(=C2C)C3(C)C)[C@@H](NC(=O)c2ccccc2)c2ccccc2)O1`, for which the growth is 5.15% (active).

Take `CCN1C(=O)N(CC)C2C1NN=c1s/c(=C\c3cnc(C)n3C)c(=O)n12` (configuration not stated): the growth is 35.2%.

For the compound `C/C=C(\C)C(=O)N[C@H]1C(O)C[C@]2(C)C3CC[C@@]4(C)C(CC[C@@H]4C(C)N(C)C)C3CCC2C1O` (some centres not stated), the growth is 95%.

In the case of `C#Cc1cccc(Nc2nc(C)nc3cc(NC(=O)CCl)ccc23)c1`, the growth is -84.7% (active).

As to `CSc1nn2c(-c3ccc4ccccc4c3)ccnc2c1C#N`, the growth is 46.7%.

For the compound `CCN(CC)CCCOc1ccc2ncnc(Nc3ccc(Oc4cccc(C(F)(F)F)c4)c(Cl)c3)c2c1`, the growth is 5.73% (active).

As to `O=C1/C(=C\c2ccccn2)c2ccccc2N1c1c(Cl)cccc1Cl`, the growth is 122%.

`CCOC(=O)c1c(C)c2c(n1Cc1ccccc1)CSCC2=O`: the growth was 33.6% [100 µM].

In the case of `O=C(CN1CCN(c2cc3c(cc2F)c(=O)c(C(=O)O)cn3C2CC2)CC1)N/N=C/c1ccco1`, the growth was 85.1%.

Take `Clc1ccc(-c2cc(-c3ccccc3)nc(NCCNc3ccnc4cc(Cl)ccc34)n2)cc1`: the growth is 48.9%.

Turning to `N#C/C(=C\C=C\c1ccc(-c2cc(Cl)ccc2Cl)o1)c1nc2ccccc2s1`, the growth is 102%.

In the case of `COc1cc(OC)c(C(=O)C(CN(C)C)CN(C)C)cc1OC`, the growth was 110%.

In the case of `CCn1cc(CNc2ccc(C(=O)Nc3cc4cc(OC)c(OC)cc4c(C)n3)cc2)cn1`, the growth is 93.1%.

In the case of `N#Cc1c(-c2ccccc2)nc(SCc2nnc(-c3ccc(Cl)cc3)o2)[nH]c1=O`, the growth is 114%.

With `O=P(O)(O)OCC1OC(n2cnc3c(NCc4ccco4)ncnc32)C(O)C1O` (configuration not stated), the growth was 45.3%.

Regarding `CCN(CC)CCCN1C(=O)c2c(c(C)c3c(oc4ccc(O)cc43)c2C)C1=O`, the growth is 103%.

As for `O=[N+]([O-])c1ccc(-c2cn3nc(-c4c[nH]c5ccccc45)sc3n2)cc1`, the growth is 96.9%.

In the case of `Cc1nc2ccccc2c(/C=C/c2ccccc2)c1C(=O)/C=C/c1ccccc1`, the growth is 6.51% (active).

On to `O=C1Nc2c(C(=O)O)cccc2/C1=N/c1n[nH]c(=S)s1`, for which the growth is 98%.

With `CC(=O)Oc1ccc(OC(C)=O)c2ccccc12`, the growth is 98.4%.

Turning to `COC(=O)/C=C1/SC(=Nc2ccc([N+](=O)[O-])cc2)N(CCc2c[nH]c3ccc(O)cc23)C1=O`, the growth was 86.4%.

Consider `[2H]C([2H])([2H])Oc1ccc(F)cc1/C=C/C(=O)/C=C(/C=C/c1cc(F)ccc1OC([2H])([2H])[2H])OB(F)F`, for which the growth was 107%.

Turning to `Nc1c(C(=O)Nc2cccc(Cl)c2)sc2nc3c(cc12)CCCC3`, the growth was 93.4%.

In the case of `NS(=O)(=O)c1ccc(C(=O)NN2C(=O)c3c(Br)c(Br)c(Br)c(Br)c3C2=O)cc1`, the growth is 107%.

`Cc1c(Cl)cccc1C(=O)Nc1nc2c(s1)CN(C(=O)c1ccc(C(F)(F)F)cc1)CC2`: the growth is 57.5%.

Take `CCCCCN(CCCCC)CC(O)c1cc(C)c2ccc3cc(C(C)C)ccc3c2c1` (configuration not stated): the growth is -28.2% (active).

In the case of `CCC1S/C(=N\N=C(\C)c2cc3cc(Cl)ccc3o2)N(c2ccccc2)C1=O` (configuration not stated), the growth is 100%.

In the case of `CN1C(=O)/C(=C/c2ccc(C(=O)Nc3ncc(Cc4cccc(Cl)c4)s3)cc2)SC1=S`, the growth is 61.8%.

As for `O=C(NCc1cccc(CNC(=O)Nc2nc3ccccc3[nH]2)c1)Nc1nc2ccccc2[nH]1`, the growth is -2.26% (active).

As for `COc1ccc(Cn2cc3c(c2-c2ccccc2)CCc2cnoc2-3)cc1`, the growth was 26%.

Turning to `Cc1ccc(CNc2c3ccccc3nc3ccccc23)cc1`, the growth was 38.1%.

Consider `FC(F)(F)c1ccc(Cn2cc(CSc3nc4ccccc4s3)nn2)cc1`, for which the growth is 98.6%.

Turning to `COc1cc(OC)c2sc(-c3ccc(-n4cncc4-c4cc(OC)c(OC)c(OC)c4)cc3)nc2c1`, the growth is 81.3%.

Consider `C#CCn1cnc2cnc(Nc3cccc(NC(=O)C=C)c3)nc21`, for which the growth is 101% [6.25 µM].

Turning to `CC(=O)/C(=C/c1ccc([N+](=O)[O-])cc1)C(=O)c1ccccc1`, the growth is 112%.

Turning to `CCOC(=O)/C=C1\S/C(=N\Nc2cc(=O)[nH]c3ccccc23)N(c2ccccc2)C1=O`, the growth was 101%.

As for `Cc1ccc(/C=C/C(=O)c2ccc(-n3cc(CN4CCN(c5cc6c(cc5F)c(=O)c(C(=O)O)cn6C5CC5)CC4)nn3)cc2)cc1`, the growth was 109%.
